Screening data from PubChem.
This is one part of a sample in which hits are shown more often than they occur.
Tgondii IFNg: T. gondii growth inhibition with IFN-gamma, primary screen, cell-based. Toxoplasma gondii growth in IFN-gamma-treated host cells; stronger effect = lower value. activity change, negative = inhibition, % (test concentration not listed). actives 3.8% (n = 69,000); in the data active means activity change below about -70%, passing the limit was not always enough;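 further: host cells are HeLa cells infected with Toxoplasma gondii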
* = called active by the depositor; ! = a repeat was not active.

SMILES | Tgondii IFNg
CN1CCC2(CCN(Cc3ccncc3Cl)CC2)C1 | 2.0
CCCCCCC(=O)O[C@H]1CC[C@H]2[C@@H]3CCC4=CC(=O)CC[C@]4(C)[C@H]3CC[C@]12C | -74.6*
CC(CCc1ccccc1)NC(=O)c1cc2cccnc2n(Cc2ccccc2)c1=O (stereo not drawn) | -28.9
COc1ccc(NC(=O)c2c(O)c3cccnc3n(Cc3ccccc3)c2=O)cc1 | 0.1
Cc1ccc(NC(=O)c2cc3cccnc3n(Cc3ccc(F)cc3)c2=O)c(C)c1 | -8.9
CC1(C)C(=O)C=C[C@@]2(C)C1C(=O)C(=O)[C@]1(C)C2CC[C@@]2(C)[C@H](c3ccoc3)C[C@H]3O[C@]321 (stereo partly drawn) | -78.8*
Cc1nc2c(c(=O)[nH]1)C(c1ccc(Cl)cc1)c1c(c3ccccc3oc1=O)O2 (stereo not drawn) | -24.7
COc1ccc(C)cc1NC(=O)c1c(O)c2cccnc2n(Cc2ccccc2)c1=O | 45.3
C[C@@H]1C[C@@H]([C@H](O)CC2CC(=O)NC(=O)C2)C(=O)[C@@H](C)C1 | -78.7*
O=C(NCc1ccccc1F)c1c(O)c2cccnc2n(Cc2ccccc2)c1=O | -111.9*
Cc1occc1C(=O)N1CC[C@H]2[C@@H]1CCN2Cc1cccnc1 | 1.0
CN1C[C@H](COCc2ccccn2)[C@]2(CCN(C(=O)N(C)C)C2)C1 | 1.6
C=C[C@H]1CN2CC[C@H]1C[C@@H]2[C@@H](OC(=O)OCC)c1ccnc2ccc(OC)cc12 | 3.2
COCCCN1CCCCC12CC(=O)N(c1cncnc1)C2 (stereo not drawn) | 63.7
COc1ccc(CCNC(=O)c2cc3cccnc3n(Cc3ccccc3)c2=O)cc1 | 21.1
CC(NC(=O)c1cc2cccnc2n(Cc2ccccc2F)c1=O)c1ccccc1 (stereo not drawn) | 18.1
CCc1ccc(CN2CCOC3CNCC[C@@H]32)o1 (stereo partly drawn) | -64.5
c1ccc(CN2CCO[C@H]3[C@H]2CC[C@H]3OCc2cccnc2)nc1 | 9.0
CC(C)NC(=O)CNC(C)Cn1cncn1 (stereo not drawn) | 7.1
COc1c(F)ccc(CN(C)C(C)Cc2cc(C)ccn2)c1F (stereo not drawn) | -8.7
CN(C)CCN1CC[C@H]2[C@@H]1CCN2C(=O)Cc1cccs1 | 7.5
Cc1cccc(CN2CCC3(CC(NS(=O)(=O)C4CC4)C3)C2)n1 (stereo not drawn) | -8.5
Fc1ccc(CN2CCC3(CC(Nc4ncccn4)CO3)C2)cc1 (stereo not drawn) | 1.5
O=C(NCc1ccco1)c1cc2cccnc2n(Cc2ccc(Cl)cc2)c1=O | -19.8
Cn1cc(C(=O)C(=O)N[C@H]2CN3CCC2CC3)c2ccccc21 | -79.7*!
SMILES | Tgondii IFNg
CCN1C[C@H]2[C@@H](OC)CCN(C(=O)Cc3ccc(OC)cc3)[C@H]2C1 | 9.3
Cc1ccc(NC(=O)c2cc3cccnc3n(Cc3ccc(F)cc3)c2=O)cc1 | 85.0
COCC(=O)N1CC[C@@]2(CN(C)C[C@@H]2COCc2ccccn2)C1 | 3.7
Cc1ccc(CNC(=O)c2cc3cccnc3n(Cc3ccc(F)cc3)c2=O)cc1 | -8.1
CN1CC2C[C@@]2(NC(=O)c2cccc(F)c2)C1 (stereo partly drawn) | 1.2
CC(C)(C)NCC(O)COc1cccc2[nH]c(C#N)cc12 (stereo not drawn) | 18.4
CC(C)(C)c1cc(C=C(C#N)C#N)cc(C(C)(C)C)c1O | -79.7*
CN1CCC2(CCCN(C(=O)c3ccoc3)C2)CC1 | 13.0
CCCn1c(C)c(C(=O)c2cccc3ccccc23)c2ccccc21 | 32.5
O=C(NCCC(c1ccccc1)c1ccccc1)c1cc2cccnc2n(Cc2ccc(F)cc2)c1=O | -83.3*
CC1CCN(CC(C)(C)CN2C3CCC2CC(O)(c2ccc(F)cc2)C3)CC1 (stereo not drawn) | 7.7
Cc1noc(C)c1CN1CC[C@H]2[C@@H]1CCN2CC(=O)N(C)C | 3.9
C#C[C@]1(O)C=C[C@H]2[C@@H]3CCC4=CC(=O)CC[C@@H]4[C@H]3CC[C@@]21CC | -80.9*
Cc1ccc(CN2CCN(CC3CC3)c3ncccc3C2)s1 | 0.5
Cc1c(C(=O)c2cccc3ccccc23)c2cccc3c2n1[C@H](CN1CCOCC1)CO3 | -90.1*
O=C(Nc1ccc(F)cc1)c1c(O)c2cccnc2n(Cc2ccccc2)c1=O | 254.8
CCN(CC)CCOC1CCC2(C)C(=CCC3C4CCC(=O)C4(C)CCC32)C1 (stereo not drawn) | -51.3
Clc1ccc(COC(Cn2ccnc2)c2ccc(Cl)cc2Cl)c(Cl)c1 (stereo not drawn) | -85.2*!
Cc1oc(-c2ccccc2)nc1CN1C(=O)CN=C(c2ccc(F)cc2)c2c1sc1c2CCC1 | 4.5
CC(=O)[O][Hg][c]1ccccc1 | -72.3*
Cc1noc(C)c1CN1CCC2(CC(=O)N(c3ccccc3)C2)C1 (stereo not drawn) | 5.3
c1ccc(CO[C@@H]2C[C@@H]3CN(c4ncccn4)CCN3C2)cc1 | -32.8
O=C(Nc1ccncc1)C(=O)c1cn(Cc2ccc(Cl)cc2)c2ccccc12 | -78.2*
CCO[C@@H]1C[C@@H]2CN(C(=O)Cc3ccccn3)CCN2C1 | -49.9
Cc1ccc(F)c(NC(=O)c2c(O)c3cccnc3n(Cc3ccccc3)c2=O)c1 | 71.0
CCOC(C(=O)OCCCN1CCCCCC1)(c1ccccc1)c1ccccc1 | -79.7*
CNC(=O)[C@H]1CC2CN(C(=O)c3ccno3)CC2N1C(C)C (stereo partly drawn) | 4.4
CS(=O)CCCCN=C=S (stereo not drawn) | 10.2
CCC(=O)O[C@H]1CCC2C3CCC4=CC(=O)CC[C@]4(C)C3CC[C@@]21C (stereo partly drawn) | -84.3*
